From PubChem BioAssay (Tox21)
Calls of active or inactive are those of the source. Calls come from the whole dose curve; as a rule, active = well fitted curve in the direction sought with a large enough effect in the repeat runs; inconclusive = weak or mixed curves; inactive = flat fitted curve, though single readings scatter.
% is set by controls: 0 for no effect and ±100 for the full control effect.

Experiment: qHTS assay to test for compound auto fluorescence at 535 nm (green) in HEK293 cells (AID 720680)
Settings: green autofluorescence 485/535 nm; series mostly up to 91.3 µM
Description: U.S. Tox21 Program National Center for Advancing Translational Sciences [NCATS] NIH Chemical Genomics Center [NCGC] U.S. Environmental Protection Agency [EPA] National Institutes of Environmental Health Sciences [NIEHS] National Toxicology Program [NTP] U.S. Food and Drug Administration [FDA] Tox21 Assay Overview: Compound auto fluorescence often interferes with screening of the compound library against various biological targets and signaling pathways. Some of these compounds may have fluorophoric properties. Such properties may interfere with the assay outputs resulting in false positives and/or negatives. To decrease such complications and ensure the compound activities are relevant in terms of biological response, the Tox21 10K compound library was screened for auto fluorescence. From the fluorophores used as reporter signals in our screening assays, the auto fluorescence equivalencies of compounds against three fluorophores have been evaluated: Triamterene, Fluorescein and Rose Bengal sodium for blue, green and red fluorescence, respectively. The fluorescence intensities were measured using Excitation/Emission wavelengths at 405/460nm, 485/535nm and 540/590nm for blue, green and red labels, respectively. This assay includes the green fluorescence data.
Tox21 Assay Protocol Summary: 2,000 HEK293 cells in 5 uL of culture medium containing 10% dialyzed FBS per well were dispensed into black wall/clear bottom 1536-well plates using a Multidrop Combi Dispenser (Thermo Scientific). The assay plates were incubated for 4-5 hr at 37C to allow cell attachment to the well bottom, followed by the transfer of 23 nL compound or DMSO vehicle by a pintool work station (Kalypsys, San Diego, CA). After the assay plates were incubated overnight at 37C and 5% CO2, fluorescence intensities in the assay plates were measured by an Envision (PerkinElmer, Shelton, CT) plate reader using three labels for measuring blue, green and red fluorescence at […] 460, 535 and 590nm respectively.
For `COc1ccc(CCC(=O)c2c(O)cc(O[C@@H]3O[C@H](CO)[C@@H](O)[C@H](O)[C@H]3O[C@@H]3O[C@@H](C)[C@H](O)[C@@H](O)[C@H]3O)cc2O)cc1O`, the outcome was “inactive”. For `NC(=O)Cn1c(=O)cc(CCN2CCN(c3nccc4sccc34)CC2)c2ccc(F)cc21`, the outcome was “inactive”. For `CCC(=O)Oc1ccc(/C(CC)=C(\CC)c2ccc(OC(=O)CC)cc2)cc1`, the outcome was “inactive”. For `CC(N)CN` (stereo not given), the outcome was “inactive”. In the case of `CC(C)(C)C(=O)C(Oc1ccc(Cl)cc1)n1ccnc1` (stereo not given), the outcome is reported as “inactive”. In the case of `CC(=O)[C@H]1CC[C@H]2[C@@H]3C=CC4=CC(=O)CC[C@@]4(C)[C@@H]3CC[C@]12C`, the fluorescence, % of fluorescein is reported as -0.274% [at 18.6 µM] (inactive). In the case of `CN(C(=O)C(Cl)Cl)c1ccc(OC(=O)c2ccco2)cc1`, the outcome is reported as “inactive”. With `O=C(c1ccc(O)cc1)c1ccc(Cl)cc1` the outcome was “inactive”. In the case of `CC(C)=CC=O`, the outcome is reported as “inactive”. For `CCC(C(=O)OCCN(CC)CC)c1ccccc1` (stereo not given), the outcome was “inactive”. With `CCn1nc(C)c2c1C(=O)NCC(c1ccc(O)cc1)=N2` the outcome was “inactive”. For `C=CC(=C)CCCC(C)(C)OC(C)=O`, the outcome was “inactive”. With `O=C(Nc1ccc([N+](=O)[O-])cc1)Nc1ccc([N+](=O)[O-])cc1` the outcome was “inactive”. For `CC1(C)C2=CCCC(C)(C)[C@]23CC[C@H]1C3`, the outcome was “inactive”. In the case of `CN(C)C(=O)Nc1ccc(Oc2ccc(Cl)cc2)cc1`, the outcome is reported as “inactive”. For `Cc1cc(S(=O)(=O)O)ccc1N=Nc1c(O)ccc2ccccc12`, the outcome was “inactive”. In the case of `CC1C2CC(CC2C2CCCC(O)C2)C1(C)C` (stereo not given), the outcome is reported as “inactive”. With `CCCCCC=CCC=CCCCCCCCC(=O)OCC` the outcome was “inactive”. For `CCC1(C)CC(=O)NC1=O` (stereo not given), the outcome was “inactive”. For `COCC(O)CO` (stereo not given), the outcome was “inactive”. In the case of `CC(=O)Nc1ccc(N)cc1`, the outcome is reported as “inactive”. With `c1cc[c]([Bi]([c]2ccccc2)[c]2ccccc2)cc1` the outcome was “inactive”. For `Nc1nccs1`, the outcome was “inactive”. In the case of `C[C@@H]1C[C@H]2[C@@H]3CCC4=CC(=O)C=C[C@]4(C)[C@@]3(F)[C@@H](O)C[C@]2(C)[C@H]1C(=O)CO`, the outcome is reported as “inactive”. With `CC(=O)OCC(=O)[C@H]1CC[C@H]2[C@@H]3CCC4=CC(=O)CC[C@]4(C)[C@H]3CC[C@]12C` the outcome was “inactive”. For `CC1CC(=O)NN=C1c1ccc(NCC(C)(C)NCC(O)COc2cc(Cl)ccc2C#N)cc1` (stereo not given), the outcome was “inactive”. With `COCCOC(=O)C1=C(C)NC(C)=C(C(=O)OC/C=C/c2ccccc2)C1c1cccc([N+](=O)[O-])c1` (stereo not given) the outcome was “inactive”. For `O=C(CCC1CCN(Cc2ccccc2)CC1)c1ccc2c(c1)NCCCC2`, the outcome was “inactive”. With `NC(=O)Nc1ccc(Cl)cc1` the outcome was “inactive”. In the case of `Nc1ccc(Cl)cc1[N+](=O)[O-]`, the outcome is reported as “inactive”. For `O=C(Nc1ccccc1)Nc1ccccc1`, the outcome was “inactive”. With `CCOc1cc(N)c(Cl)cc1C(=O)NCC1CN(Cc2ccc(F)cc2)CCO1` (stereo not given) the outcome was “inactive”. For `Nc1ccc(S(=O)(=O)O)c(N)c1`, the outcome was “inactive”. For `CCCCC(CC)COC(=O)COc1ccc(Cl)cc1C` (stereo not given), the outcome was “inactive”. For `C=C(C)C(=O)OCCOC(=O)CC(C)=O`, the outcome was “inactive”. With `O=C(N[C@@H](c1ccccc1)[C@@H]1CCCCN1)c1cccc(C(F)(F)F)c1Cl` the outcome was “inactive”. For `OC/C(Br)=C(\Br)CO`, the outcome was “inactive”. In the case of `Cc1occc1C(=O)Nc1ccc(C(=O)N2CCC(F)(F)/C(=C\C(=O)N3CCC(N4CCCCC4)CC3)c3ccccc32)cc1`, the outcome is reported as “inactive”. In the case of `CC(C)(C)C(=O)O`, the outcome is reported as “inactive”. With `CCCCN(CCCC)C(=S)SSC(=S)N(CCCC)CCCC` the outcome was “inactive”.
